Pf growth 48h: Primary qHTS for delayed death inhibitors of the malarial parasite plastid, 48 hour incubation; P. falciparum luciferase growth in erythrocytes, 48 h; Potency, µM (doses to about 28.7 µM), inactives show at the top dose activity change, negative = inhibition, hits mostly inhibitors; 310,000 compounds, 5.9% hits; AID 504832, 2011; note: potency is the fitted concentration of half-maximal effect
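Growth was read as firefly luciferase luminescence after a 48 h, 37 C, 5% CO2 exposure of compounds to reporter-bearing P. falciparum cultures (0.1% parasitemia, 2% hematocrit final) in Albumax-supplemented RPMI 1640.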
HCV inh: qHTS Assay for Inhibitors of Hepatitis C Virus (HCV); Huh7.5.1 HCVcc-Cre infection, luciferase reporter, 44 h; Potency, µM (titrated, usually from 41.8 µM), for the others: top-dose activity change, negative = inhibition, most hits filed as inhibitors; 340,000 compounds, 3.4% hits; AID 651820, 2012; note: potency is the fitted concentration of half-maximal effect
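Reporter virus HCVcc-Cre (~0.5 moi) infects cells exposed to compound; seeding density 1,000 cells/well with 4 h settling beforehand. Luminescence, 15 sec read, taken 44 h post-infection following a 15 min RT substrate incubation.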
Pf growth 96h: Primary qHTS for delayed death inhibitors of the malarial parasite plastid, 96 hour incubation. 320,000 compounds, 6.9% hits. P. falciparum luciferase reporter growth, 96 h. Potency, µM (titrated, usually from 28.7 µM), for the others: at the highest dose activity change, negative = inhibition, usual class: inhibitors; note: potency is the fitted concentration of half-maximal effect
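P. falciparum expressing integrated firefly luciferase grown in erythrocytes (2% hematocrit, 0.05% parasitemia final) with compounds for 96 hours at 37 C, 5% CO2. Growth inhibition read as loss of luminescence after adding luciferase detection reagent.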
HCMV inh: qHTS Assay for inhibitors of the human cytomegalovirus (HCMV). activity change, negative = inhibition, % at 57.5 µM. 410,000 compounds, 4.5% hits. HFF cells, HCMV-luciferase reporter, 72 h; active compounds read low; in the data active = activity change below about -60%; inconclusive = no clear call, values can overlap the other calls; inactive = above about -39%
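Cell-based, HFFs, 1000 cells/well, 16 h 37C; cpds in DMSO + HCMV-luc, MOI 1 PFU/cell; 72 h 37C; OneGlo luminescence after 5 min RT; norm. to buffer vs Salinomycin 10uM.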
Active calls of the source: *; ? = inconclusive; . = no result shown; [ ] = remark or other dose. Hits are enriched below; roughly 13% of the tested compounds scored in any of these assays. Unless noted, calls come from the whole dose curve; as a rule, active = well fitted inhibition curve with a large enough effect; inconclusive = small, poorly fitted or top-dose-only effect, or another doubt; inactive = no such curve, though single readings can be large or run the other way. % is set by controls: 0 for no effect and ±100 for the full control effect.

SMILES	Pf growth 48h	HCV inh	Pf growth 96h	HCMV inh
CCOc1ccc(NC(=O)Cn2c(C)cc3ccccc3c2=O)cc1	.	.	.	10
CCOC(=O)CN(C(=O)COc1nc(-c2ccccc2)cc(C)c1C#N)c1ccc(C)cc1	13µM*	-28%	5.9µM*	-18
COc1ccc(S(=O)(=O)N2CCOC23CCN(S(=O)(=O)c2ccc(F)cc2)CC3)cc1	?	2%	?	-26
CCN1C(=O)c2cccc3c(S(=O)(=O)N(C(=O)c4ccncc4)c4ccc(OC)cc4)ccc1c23	15µM*	?	13µM*	11
OC1(C#CCN2CCCC2)c2ccccc2-c2ccccc21	12µM*	12%	?	32
CN(C)S(=O)(=O)N1CCc2ccc(NC(=O)c3ccc(C(F)(F)F)cc3)cc2C1	27%	7.9µM*	13µM*	?
COc1ccc(C(=O)NCCc2ccccc2)cc1OC	74%	7%	0%	143
O=C(Oc1c(Br)cc([N+](=O)[O-])cc1Br)c1cccnc1	-17%	4%	6.6µM*	-37
CCN(CC)CCCN1C(=O)C(=O)/C(=C(/O)c2ccc3c(c2)CC(C)O3)C1c1cccnc1 (configuration not stated)	11%	.	1.5µM*	.
COc1ccc(C)cc1NC(=O)CC1COc2ccccc2O1 (configuration not stated)	-12%	-8%	13%	-61*
COc1ccccc1-c1cc(C(F)(F)F)nc(N2CCN(c3ccc(F)cc3)CC2)n1	-2%	15%	13µM*	8
CCOCCOC(=O)c1ccc2c(c1)N(Cc1ccccc1C#N)C(=O)c1ccccc1S2(=O)=O	.	.	.	-2
Cn1c(=O)[nH]c(=O)c2c1nc(N1CCOCC1)n2CCN1CCOCC1	1.9µM*	0%	-11%	12
CCOC(=O)c1cn(Cc2cccc(Cl)c2)nn1	15%	31%	-7%	-16
CCOC(=O)C1=CCN(S(=O)(=O)c2ccc(Br)cc2)C1c1ccc(F)cc1 (configuration not stated)	.	.	.	-22
Cc1c(CN(C)C(=O)c2cc(-c3ccccc3)nc3ccc(Br)cc23)cnn1C	.	.	.	2
Cc1cc(-n2c(C)cc(C(=O)CN3C(=O)NC4(CCCCCC4)C3=O)c2C)no1	12µM*	-19%	-15%	24
Oc1ccc(Cl)cc1Nc1nc2ccccc2n2cnnc12	.	.	.	11
CN(Cc1ccccc1)C(=O)COC(=O)c1cc(S(=O)(=O)N(C)C)ccc1N1CCCC1	9.3µM*	?	12µM*	-17
CN(C)CCNC(=O)c1c(CSc2ccccc2)noc1C(=O)NCc1ccccc1	?	?	9.3µM*	-5
Cc1ccc2[nH]c(CSc3nnc(NC(=O)COc4ccccc4Cl)s3)cc(=O)c2c1	.	.	.	-24
COC(=O)CCN(c1ccccc1)S(=O)(=O)c1cc(-c2cc(C)no2)ccc1OC	?	-25%	10µM*	-16
CCOc1ccc(-c2cc(C(=O)NCc3ccc(OC)cc3)c3c(-c4ccc(F)cc4)[nH]nc3n2)cc1	.	.	.	4
CCCc1cc(=O)oc2c3c(cc(OCC(=O)NCc4ccccn4)c12)OC(C)(C)CC3	12µM*	10µM*	15µM*	?
O=S(=O)(c1ccc2ccccc2c1)n1nc(-c2ccco2)nc1NCc1ccc(F)cc1	.	.	.	52
SMILES	Pf growth 48h	HCV inh	Pf growth 96h	HCMV inh
CC1C=CCC2C(=O)N(c3cccc(C(=O)N4CCN(c5ccc(F)cc5)CC4)c3)C(=O)C12 (configuration not stated)	226%	.	.	3
COc1ccc(-c2csc(Nc3ccc(C)cn3)n2)cc1	10%	?	75%	-20
COc1ccc(CNCCc2ccc(Cl)cc2)cc1OCc1ccccc1	2%	?	-11%	.
CCCCCN1C(C(=O)c2ccccc2)=C(NC(=O)c2ccc(C)cc2)c2ccccc2S1(=O)=O	.	.	.	-40
CCOC(=O)C1CCN(C(=O)C2CCN(S(=O)(=O)c3c(C)noc3/C=C/c3ccc(C)cc3)CC2)CC1	.	.	.	4
CCN(CC)c1cc(C)c(C#N)c2nc3ccccc3n12	5.9µM*	-26%	?	-2
CC(=O)Nc1ccc2nc(SCCOc3ccccc3)sc2c1	.	.	.	-78*
Cc1ccccc1NC(=O)COC(=O)c1ccc(CSc2ccc(Cl)cc2)cc1	11%	20%	45%	55
CCCCn1nnnc1C(C1CC1)N1C(=O)C(=O)c2ccccc21 (configuration not stated)	.	.	.	-9
CCn1c(SCC(=O)Nc2ccccc2-c2ccccc2)nnc1-c1ccoc1C	?	?	12µM*	-26
CSc1cccc(NC(=O)CC(c2ccc(F)cc2)N2Cc3ccccc3C2=O)c1 (configuration not stated)	.	.	.	-12
COc1ccc(N2CCN(C(=O)CSc3ncnc4c3cnn4-c3ccccc3C)CC2)cc1	12%	2%	6.6µM*	-15
CCOC(=O)c1ccc(N2C(=O)c3n[nH]c(-c4cccs4)c3C2c2ccc(Cl)cc2Cl)cc1 (configuration not stated)	.	.	.	-107*
CCN(Cc1ccc(OC)c(COC)c1)CC1CCCN(CCc2cccc(OC)c2)C1 (configuration not stated)	?	7.9µM*	-12%	-75*
COc1ccc(-c2c(C)nn3c(N4CCC5(CC4)OCCO5)cc(C)nc23)cc1OC	12µM*	?	-1%	1
CCOc1ccccc1NC(=S)N1C2CCC1CC(NC(=O)NC13CC4CC(CC(C4)C1)C3)C2 (configuration not stated)	?	-28%	?	-12
COc1ccc(-c2nnc3sc(-c4ccccc4OC)nn23)cc1	-11%	3%	-9%	7
COCCNC(=O)c1ccc2c(c1)CCN2S(C)(=O)=O	?	14%	5%	-62*
OCCN1CCN(c2ncnc3scc(-c4ccc(F)cc4)c23)CC1	-10%	1%	-28%	-31
Cc1ccc(S(=O)(=O)CCSc2nc(C)cc(C(F)(F)F)c2C#N)cc1	?	?	73%	-71*
CN(C)S(=O)(=O)c1ccc2c(c1)nnn2CCNC(=O)Nc1ccc(Br)cc1	.	.	.	0
N#Cc1ccc(C(=O)Nc2cc(-c3ccc(F)cc3)nn2-c2ccccc2)cc1	?	?	?	1
CCCC1=[N+](CC(=O)c2ccc(Br)cc2)CCn2cccc21	12µM*	-17%	?	5
CNC(=O)c1c(NC(=O)C(C)C)sc2c1CCC2	2.3µM*	?	-9%	14
COc1cc(NC(=O)CN(C)CCOc2ccccc2)c(C)cc1[N+](=O)[O-]	12µM*	-27%	?	?

Screening results from PubChem BioAssay.
